In PubChem BioAssay AID1863 (Southern Research Specialized Biocontainment Screening …, 2009):
In all, about 300,000 compounds went through this assay and about 480 (0.16%) were called active.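 Rule for the calls: active = inhibition over 29.93%, a cutoff 3 SD above the screen mean, later confirmed by dose response; inconclusive = inhibition over 29.93% but no dose response follow-up; inactive = inhibition at most 29.93% or unconfirmed.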 These entries were drawn from the full list. Potency and affinity values are given separately.

Test: PhoP-dependent GFP reporter repression – Salmonella Typhimurium, primary screen (AID 1863);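 note: 0% = low Mg2+ inducing control and 100% = high Mg2+ repressing control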
Settings: S. Typhimurium PhoP-regulated promoter GFP reporter, 4 h; at 50 µM; active compounds read high

inhibition, inactive:
COCCCNC(=O)CCCN1C(=O)c2cccnc2Sc2ccccc21 -9.37%
COc1ccc(N2CCN(c3nc4c(C)cccn4c(=O)c3/C=C(\C#N)C(N)=O)CC2)cc1 0.07%
COc1cc(Cl)ccc1OCc1cc(C(=O)N2CCC(N(C)C)C2)no1 (stereo unspecified) 4.49%
Oc1c(CN2CCCCC2)cc(Br)c2cccnc12 -2.58%
COCc1cc(CN2CCCC2)c(O)c2ncccc12 0.6%
O=[N+]([O-])c1cccc2c(N3CCOCC3)ccnc12 -2.73%
O=C(Oc1c(CN2CCOCC2)cc(Cl)c2cccnc12)c1ccccc1Cl 13.4%
O=[N+]([O-])c1cc(CN2CCN(c3ccccc3)CC2)c(O)c2ncccc12 14%
CN1CCN(Cc2cc(COCc3ccccc3)c3cccnc3c2O)CC1 21%
O=C(COC(=O)c1cc[n+]([O-])cc1)Nc1c(Cl)cccc1C(F)(F)F 0.58%
Cc1occc1-c1nnc(SCCNCCO)o1 -0.93%
CCn1ccnc1[C@@H]1C[C@H]2CN(Cc3cccc(Cl)c3)C(=O)[C@]23CCCN13 3.68%
CCN1C(=O)CSc2ccc(C(=O)NCc3ccc(OC)cc3)cc21 -1.69%
COc1ccc(S(=O)(=O)NN=C2CCCC2)cc1 1.9%
O=C(c1oc(=O)c2ccccc2c1-c1ccccc1)N1CCC(O)CC1 18.1%
CCOc1ccccc1N1CCN(CC(=O)Nc2ncc(C)s2)CC1 -2.9%
Oc1cccc(C=NCc2ccccc2)c1 4.18%
O=C(Cc1ccccc1)N/N=C/c1cc(Br)cc(Br)c1O -8.98%
Oc1cccc(/C=N/N=C/c2cccc(O)c2O)c1O 16.2%
Oc1c(Br)cc(Br)cc1C=NCc1ccc(F)cc1 10.4%
CCOc1ccccc1N(CC(=O)N/N=C(\C)c1cccc(Br)c1)S(C)(=O)=O -0.46%
CC(C)C[C@H](NC(=O)c1[nH]cnc1C(=O)N[C@H](C)c1ccccc1)C(=O)OC(C)(C)C -2.19%
CCCCCCCCOC(=O)C[N+](C)(C)C/C=C(/C)Cl 2.02%
CCCCCCCCCCCCOC(=O)C[N+](C)(C)C 0.96%
Cc1cc(C(=O)NCCN2CCOCC2)ccc1[N+](=O)[O-] -2.2%
Nc1nc(-c2ccccn2)nc(N)c1Cc1ccc(Cl)cc1Cl 3.01%
Cc1nc(N)c(Cc2ccccc2F)c(N)n1 2.15%
COc1ccc(C(=O)NCC(=O)N2CCN(c3ccccc3)CC2)cc1 -3.55%
COCc1c(C(=O)N/N=C/c2ccc(C)o2)nnn1-c1nonc1N 4.95%
COc1cccc(CC(=O)Nc2nc(-c3cccnc3)cs2)c1 -6.4%
Cc1ccc(N2C(=O)CC(NNc3nc4ccccc4s3)C2=O)cc1 (stereo unspecified) 7.17%
Cc1cc(=O)[nH]c(-n2nc(C)cc2C)n1 -11.6%
Cc1ccc(Nc2cc(C)nn2-c2nc(C)cc(C)n2)cc1 14.5%
Cc1ccc(S(=O)(=O)N2CCN(Cc3ccccc3)CC2)cc1 -4.43%
Cc1cc(C)c2ccc(NN)nc2c1O 0%
Cc1cc(C)c2ccc(C(=O)O)nc2c1O -7.66%
CCn1c(C)nnc1SCC(=O)Nc1ccc(N2CCOCC2)cc1 10%
O=C(COc1ccccc1[N+](=O)[O-])N1CCC(Cc2ccccc2)CC1 4.09%
Cc1nnc(N/N=C/C(C)c2ccccc2)[nH]c1=O (stereo unspecified) -2.09%
Cc1nnc(N/N=C/c2c[nH]c3ccccc23)[nH]c1=O 7.38%
S=C(Nc1ccccc1Cl)N(Cc1ccccc1)Cc1cccnc1 4.33%
O=C(CSc1ccc(-c2ccccn2)nn1)N1CCc2ccccc21 -3.41%
O=C(C[n+]1cc(-c2ccc(F)cc2)n2c1CCC2)Nc1nc(-c2ccc(F)cc2)cs1 20.4%
Cc1ccc(NC(=O)C[n+]2cc(-c3ccccc3)n3c2CCC3)cc1 -4.1%
Cc1ccc(-c2csc(NC(=O)C[n+]3cc(-c4ccccc4)n4c3CCC4)n2)cc1 -8.54%
O=C(C[n+]1cc(-c2ccccc2)n2c1CCC2)Nc1nc(-c2ccc(F)cc2)cs1 11.3%
Cc1ccc(NC(=O)C[n+]2cc(-c3ccc(C)cc3)n3c2CCC3)cc1 -9.5%
Cc1ccc(-c2c[n+](CC(=O)Nc3nc(-c4ccccc4)cs3)c3n2CCC3)cc1 -7.93%
O=C(c1cc2ccc([N+](=O)[O-])cc2oc1=O)N1CCOCC1 -3.48%
O=C(COc1ccc(S(=O)(=O)N2CCCCC2)cc1)Nc1ccccc1F -6.38%
O=C(c1ccc(N2CCN(C3CC(=O)N(Cc4cccs4)C3=O)CC2)cc1)c1cccnc1 (stereo unspecified) 4.02%
O=C(O)c1ccn2c(C(=O)c3ccccc3)c(-c3ccccc3)cc2c1 -13.9%
Cc1cc(C)c(NC(=O)c2cc(S(=O)(=O)N3CCOCC3)ccc2F)c(C)c1 -1.33%
C[C@H]1COc2c(C3(N)CC3)c(F)cc3c(=O)c(C(=O)O)cn1c23 -7.84%
CCOc1ccc(C(=O)Nc2ccc(N3CCN(C)CC3)cc2)cc1 -7.33%
CN1CCN(c2c(F)cc3c(=O)c(C(=O)O)cn(CCF)c3c2F)CC1 -2.24%
CCOc1ccc(C(=O)Nc2ccc(S(=O)(=O)N3CCN(C)CC3)cc2)cc1 8.02%
C[C@H]1COc2c(N3CCN(C)CC3)c(F)cc3c(=O)c(C(=O)O)cn1c23 -9.45%
CCn1cc(C(=O)NCC2CCCO2)c(=O)c2cc(F)c(N3CCN(C)CC3)cc21 (stereo unspecified) 0.68%
Cc1cc(C)n(CC(=O)N2c3ccccc3Sc3ccc(C(F)(F)F)cc32)n1 -5.1%
Cc1cc[n+](-c2[nH]c(=O)sc2/C=N/N=C(\[O-])CCn2c3ccccc3c3ccccc32)cc1 1.47%
Cn1c(=O)oc2cc(S(=O)(=O)NCCC(=O)N3CCc4ccccc4C3)ccc21 -8.83%
COc1ccc(C(CNS(=O)(=O)c2ccc(F)cc2)N2CCN(C)CC2)cc1 (stereo unspecified) 3.53%
NC(=O)COC(=O)C12CC3CC(CC(O)(C3)C1)C2 17.4%
CCOc1ccc(C(C)=O)cc1CSc1nc(C)cc(C)n1 4.1%
CC(=O)c1cccc(NC(=O)NC2CCCCC2)c1 -2.42%
COCCn1c(-c2ccc(Cl)cc2)cnc1SCC(=O)NCCc1ccc(OC)c(OC)c1 12.7%
C=COCCn1c(-c2nonc2N)nc2ccccc21 18.4%
CC(C)CCOC(=O)C[N+](C)(C)CCOC1CC2CCC1(C)C2(C)C (stereo unspecified) -2.94%
CCCOC(=O)C[N+](C)(C)CCOC1CC2CCC1(C)C2(C)C (stereo unspecified) -23.2%
CCCCOC(=O)C[N+](C)(C)CCOC1CC2CCC1(C)C2(C)C (stereo unspecified) -9.77%
CCOC(=O)C[N+](C)(C)CCOC1CC2CCC1(C)C2(C)C (stereo unspecified) 6.45%
CC(C)CCNC(=O)C1(c2cccs2)CCOCC1 -3.36%
O=C(NCc1ccccn1)Nc1cccc(Cl)c1Cl 7.04%
O=C1C=C(O)c2c(O)cccc2C1=O 5.73%
O=C1C=C(O)c2cccc(O)c2C1=O 4.81%
CC(=O)c1cccc(NC(=O)CCc2nnc3ccc(N4CCOCC4)nn23)c1 9.13%
O=c1c2ccccc2nc2c3ccccc3c(NCCN3CCOCC3)nn12 -8.49%
Cc1ccc(-c2csc3nc4c5ccccc5c(NCCCN5CCOCC5)nn4c(=O)c23)cc1 2.89%
COc1cccc(/C=N/NC(=O)c2ccc(CN3c4cccc5cccc(c45)S3(=O)=O)cc2)c1 -6.43%
Cc1cc(OCC(O)CNC(C)(C)C)ccc1Cl (stereo unspecified) -6.41%
OC(CNCCc1ccc(Cl)cc1)COc1ccc2ccccc2c1 (stereo unspecified) 7.14%
Cc1nc(N)nc(N/N=C/c2ccccc2)n1 -5.41%
COCC(C)NS(=O)(=O)c1ccccc1 (stereo unspecified) -1.07%
CC(=O)c1cccc(NC(=O)c2sc3nc4n(c(=O)c3c2C)CCCCC4)c1 11.4%
O=C(CN1CCOCC1)N/N=C/c1c(O)ccc2ccccc12 3.4%
Oc1ccc2ccccc2c1/C=N/Nc1ccccc1 -2.22%
O=C(CN1CCCc2ccccc21)N/N=C/c1c(O)ccc2ccccc12 41.7%
NC(=S)N/N=C/c1c(O)ccc2ccccc12 -8.26%
CCc1nccn1CCC(=O)N1CCCC(N2CCN(c3cccc(Cl)c3)CC2)C1 (stereo unspecified) -2.69%
CN1CCCN(C(=O)c2cccc3ccccc23)CC1 -0.73%
O=C1CC(C(=O)N2CCN(c3ccc(F)cc3)CC2)CN1CCc1ccccc1 (stereo unspecified) 5.66%
CCCN(CC(=O)Nc1ccccc1C)C(=O)COc1ccc2c(c1)CCC2 -2.3%
CN1CCCN(C(=O)c2c(F)cccc2Cl)CC1 -6.36%
CCCS(=O)(=O)N1CCN(C(=O)COc2ccccc2)CC1 1.1%
O=C(C[n+]1cc(-c2ccccc2)n2c1CCC2)Nc1nc(-c2ccccc2)cs1 2.36%
O=C(C[n+]1cc(-c2ccc(F)cc2)n2c1CCC2)Nc1nc(-c2ccccc2)cs1 14.9%
Cn1c(NC(=O)C[n+]2cc(-c3ccc(F)cc3)n3c2CCC3)cc(=O)n(C)c1=O 4.11%
O=C(C[n+]1cc(-c2ccccc2)n2c1CCC2)N1c2ccccc2Sc2ccccc21 9.1%
O=C(C[n+]1cc(-c2ccc(Cl)cc2)n2c1CCC2)N1c2ccccc2Sc2ccccc21 17.8%
Cn1c(NC(=O)C[n+]2cc(-c3ccc(Cl)cc3)n3c2CCC3)cc(=O)n(C)c1=O 4.64%
